# In PubChem BioAssay (EPA / NIEHS):
# Inconclusive results are not listed. Active and inactive are the calls of the source. How the source made its calls: active means hit-call score of the fitted dose curve at least 0.9, where 1 is the maximum; inconclusive means response in the unintended direction; inactive means score below 0.9.
# Experiment: Tanguay_ZF_120hpf_CFIN_legacy: (Legacy) Oregon State University Tanguay Lab 120 Hour Post-fertilization zebrafish Assay for Caudal Fin Malformation (AID 2283649)
# Procedure, shortened: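 Dechorionated Tropical 5D wild-type embryos, one per well from 6 hpf, static exposure to 120 hpf at 28C in 0.64% DMSO. Caudal fin malformation scored by brightfield as present/absent; not scored in dead embryos.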
Compound,outcome,AC50
COC(=O)CCC(=O)OC,inactive,–
CCCCCCCCCC[N+](C)(C)[O-],inactive,–
CCCC[C@H]1CN(CC2CCOCC2)C(=O)OC12CCN(C1(C)CCN(C(=O)c3c(C)ncnc3C)CC1)CC2,inactive,–
O=C(O)CC(O)(CC(=O)O)C(=O)O,inactive,–
NC(=Nc1ccccc1)Nc1ccccc1,inactive,–
NC=O,inactive,–
CCCCC(CC)CO (stereo not given),inactive,–
COc1ccc(OC(F)(F)F)cc1CN[C@H]1CCCN[C@H]1c1ccccc1,inactive,–
CC(C)c1cccc(C(C)C)c1NC(=O)NS(=O)(=O)c1cc(C(C)(C)O)co1,inactive,–
Cc1cc(Cc2ccc(N)c(C)c2)ccc1N,inactive,–
Cc1ccc(-c2cc(C(F)(F)F)nn2-c2ccc(S(N)(=O)=O)cc2)cc1,inactive,–
O=C(NS(=O)(=O)/C=C/c1cccs1)c1ccc(F)cc1Br,inactive,–
CCc1nc(N)nc(N)c1-c1ccc(Cl)cc1,inactive,–
C/C=C/C=C/C(=O)O,inactive,–
CCCCCCCC(=O)OC,inactive,–
O=C(O)c1[nH]n(-c2ccc(S(=O)(=O)O)cc2)c(=O)c1N=Nc1ccc(S(=O)(=O)O)cc1,inactive,–
CCC(C)N(C)C(=O)c1cc2ccccc2c(-c2ccccc2Cl)n1 (stereo not given),inactive,–
CC(=O)OC1CC(C)OC(C)O1 (stereo not given),inactive,–
Cc1cc(SC2=C(O)C[C@@](CCc3ccc(N)cc3)(C(C)C)OC2=O)c(C(C)(C)C)cc1CO,inactive,–
C#CC(O)C(CC)CCCC (stereo not given),inactive,–
O=[Si]=O,inactive,–
O=C(Oc1ccccc1)c1cccc(C(=O)Oc2ccccc2)c1,inactive,–
S=c1[nH]c2ccccc2s1,–,31.9 µM (active)
O=C1CCCCC1,inactive,–
C/C=C/c1ccc(OC)cc1,inactive,–
CN(C)C(=O)NC1(c2ccccc2)CCN(CCC[C@]2(c3ccc(Cl)c(Cl)c3)CCCN(C(=O)c3ccccc3)C2)CC1,inactive,–
Cc1occc(=O)c1O,inactive,–
CCCCCCCCCCCCCCCCO,inactive,–
CC(=O)OCC(COC(C)=O)OC(C)=O,inactive,–

# Experiment: Tanguay_ZF_120hpf_PIG_legacy: (Legacy) Oregon State University Tanguay Lab 120 Hour Post-fertilization zebrafish Assay for Pigmentation Malformation (AID 2283650)
# Procedure, shortened: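 Endpoint is incidence of abnormal pigmentation at 120 hpf in dechorionated 5D zebrafish exposed singly from 6 hpf at 28C, DMSO vehicle at 0.64%. Embryos dying by 24 or 120 hpf are excluded from scoring.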
Compound,outcome,AC50
COC(=O)CCC(=O)OC,inactive,–
CCCCCCCCCC[N+](C)(C)[O-],inactive,–
CCCC[C@H]1CN(CC2CCOCC2)C(=O)OC12CCN(C1(C)CCN(C(=O)c3c(C)ncnc3C)CC1)CC2,inactive,–
O=C(O)CC(O)(CC(=O)O)C(=O)O,inactive,–
NC(=Nc1ccccc1)Nc1ccccc1,inactive,–
NC=O,inactive,–
COc1ccc(OC(F)(F)F)cc1CN[C@H]1CCCN[C@H]1c1ccccc1,inactive,–
CC(C)c1cccc(C(C)C)c1NC(=O)NS(=O)(=O)c1cc(C(C)(C)O)co1,inactive,–
Cc1cc(Cc2ccc(N)c(C)c2)ccc1N,inactive,–
Cc1ccc(-c2cc(C(F)(F)F)nn2-c2ccc(S(N)(=O)=O)cc2)cc1,inactive,–
O=C(NS(=O)(=O)/C=C/c1cccs1)c1ccc(F)cc1Br,inactive,–
CCc1nc(N)nc(N)c1-c1ccc(Cl)cc1,inactive,–
C/C=C/C=C/C(=O)O,inactive,–
CCCCCCCC(=O)OC,inactive,–
O=C(O)c1[nH]n(-c2ccc(S(=O)(=O)O)cc2)c(=O)c1N=Nc1ccc(S(=O)(=O)O)cc1,inactive,–
CCC(C)N(C)C(=O)c1cc2ccccc2c(-c2ccccc2Cl)n1 (stereo not given),inactive,–
CC(=O)OC1CC(C)OC(C)O1 (stereo not given),inactive,–
C#CC(O)C(CC)CCCC (stereo not given),inactive,–
CC(=O)O,inactive,–
O=[Si]=O,inactive,–
O=C(Oc1ccccc1)c1cccc(C(=O)Oc2ccccc2)c1,inactive,–
S=c1[nH]c2ccccc2s1,–,39.6 µM (active)
O=C1CCCCC1,inactive,–
C/C=C/c1ccc(OC)cc1,inactive,–
CN(C)C(=O)NC1(c2ccccc2)CCN(CCC[C@]2(c3ccc(Cl)c(Cl)c3)CCCN(C(=O)c3ccccc3)C2)CC1,inactive,–
Cc1occc(=O)c1O,inactive,–
CCCCCCCCCCCCCCCCO,inactive,–
CC(=O)OCC(COC(C)=O)OC(C)=O,inactive,–

# Experiment: Tanguay_ZF_120hpf_CIRC_legacy: (Legacy) Oregon State University Tanguay Lab 120 Hour Post-fertilization zebrafish Assay for Circulatory Malformation (AID 2283651)
# Procedure, shortened: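 Static exposure, 6–120 hpf, 28C, sealed and dark; one dechorionated 5D embryo/well; DMSO 0.64% v/v final. Binary circulation endpoint by brightfield; dead embryos not scored.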
row,Compound,outcome
1,COC(=O)CCC(=O)OC,inactive
2,CCCC[C@H]1CN(CC2CCOCC2)C(=O)OC12CCN(C1(C)CCN(C(=O)c3c(C)ncnc3C)CC1)CC2,inactive
3,O=C(O)CC(O)(CC(=O)O)C(=O)O,inactive
4,NC(=Nc1ccccc1)Nc1ccccc1,inactive
5,CC(C)c1cccc(C(C)C)c1NC(=O)NS(=O)(=O)c1cc(C(C)(C)O)co1,inactive
6,CCc1nc(N)nc(N)c1-c1ccc(Cl)cc1,inactive
7,O=C(O)c1[nH]n(-c2ccc(S(=O)(=O)O)cc2)c(=O)c1N=Nc1ccc(S(=O)(=O)O)cc1,inactive
8,CC(=O)OC1CC(C)OC(C)O1 (stereo not given),inactive
9,Cc1cc(SC2=C(O)C[C@@](CCc3ccc(N)cc3)(C(C)C)OC2=O)c(C(C)(C)C)cc1CO,inactive
10,CC(=O)O,inactive
11,O=[Si]=O,inactive
12,CN(C)C(=O)NC1(c2ccccc2)CCN(CCC[C@]2(c3ccc(Cl)c(Cl)c3)CCCN(C(=O)c3ccccc3)C2)CC1,inactive
13,Cc1occc(=O)c1O,inactive
